Screens deposited in PubChem by National Center for Advancing Translational Sciences (NCATS).
Only some compounds are listed: those with a hit (about 13% of all), similar ones and a draw of the others.
CHX counter: Cycloheximide Counterscreen for Small Molecule Inhibitors of Shiga Toxin; 300,000 compounds, 12% hits; max response, %; cell reporter, cycloheximide protein synthesis inhibition counterscreen; AID 2314, 2010; in the data active = max response mostly above about 13%, no sharp cut-off; inactive = mostly below about 14%; also: read at 38.3 µM for the half of the compounds with a filed dose; 0% is about no effect
Marburg entry inh: qHTS for inhibitors of binding or entry into cells for Marburg Virus; 300,000 compounds, 1.8% hits; Potency, µM (doses to about 37.8 µM), without a hit: top-dose activity change, negative = inhibition, usual class: inhibitors; Marburg virus pseudotyped entry inhibition, cell reporter; AID 540276, 2011; calls by dose curve; tested in HEK293 cells; also: potency is read from the fitted curve at half-maximal effect; % is scaled to controls: 0 for no effect and ±100 for the full control effect
FMDV antiviral: High Throughput Screening for Foot and Mouth Disease Virus Antivirals; 410,000 compounds, 1.2% hits; FMDV antiviral cell-based qHTS; Potency, µM (top dose mostly 57.9 µM), for inactives: top-dose activity change, negative = inhibition, usual class: inhibitors; calls by dose curve; tested in HEK293T cells; also: read-out not given here; potency is read from the fitted curve at half-maximal effect; % is scaled to controls: 0 for no effect and ±100 for the full control effect; nearly all actives have a fitted effect of over 45% in size
Lassa entry inh: qHTS for Inhibitors of binding or entry into cells for Lassa Virus. Lassa virus pseudotype entry inhibition, cell reporter. Potency, µM (highest dose often 37.9 µM), inactives show at the top dose activity change, negative = inhibition, most hits filed as inhibitors. 300,000 compounds, 1.2% hits; calls by dose curve; tested in HEK293 cells; also: potency is read from the fitted curve at half-maximal effect; % is scaled to controls: 0 for no effect and ±100 for the full control effect; nearly all actives have a fitted effect of over 50% in size
Shiga inhibitor: A qHTS for Small Molecule Inhibitors of Shiga Toxin; 290,000 compounds, 9.2% hits; Vero cells, Shiga toxin protein synthesis inhibition reporter; AID 2315, 2010; inhibition, % at 38.7 µM; in the data active = inhibition mostly above about 28%, no sharp cut-off; inactive = mostly below about 43%; also: 0% is about no effect
HCV inhibitor: qHTS Assay for Inhibitors of Hepatitis C Virus (HCV). Huh7.5.1 HCVcc-Cre infection, luciferase reporter, 44 h. AID 651820, 2012. Potency, µM (series often up to 41.8 µM), inactives show at the top dose activity change, negative = inhibition, usual class: inhibitors. 340,000 compounds, 3.4% hits; active = well fitted inhibition curve with a large enough effect; inconclusive = small, poorly fitted or top-dose-only effect, or another doubt; inactive = no such curve, though single readings can be large or run the other way; also: potency is read from the fitted curve at half-maximal effect; % is scaled to controls: 0 for no effect and ±100 for the full control effect
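Reporter virus HCVcc-Cre (~0.5 moi) infects cells exposed to compound; seeding density 1,000 cells/well with 4 h settling beforehand. Luminescence, 15 sec read, taken 44 h post-infection following a 15 min RT substrate incubation.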
Starred values were filed as active, the others as inactive; ? = inconclusive; · = no result shown; [ ] = remark or other dose.

SMILES | CHX counter | Marburg entry inh | FMDV antiviral | Lassa entry inh | Shiga inhibitor | HCV inhibitor
COc1ccc(-c2ccn(-c3cccc(F)n3)n2)cc1 | 48* | 10µM* | 20% | ? | 98* | -29%
CN(C(=O)c1cccc(NC(=O)Cc2cccc([N+](=O)[O-])c2)c1)C1CCC1 | · | · | -19% | · | · | ?
COc1ccc(/C=C/C(=O)NC(=S)N2CCOCC2)cc1 | 39* | 12%[46.1 µM] | 49% | 4%[46.1 µM] | 73* | 9%
Cc1ccc(N2CCN(C(=O)N3CCOCC3)CC2)cc1C | -2 | 19%[46.1 µM] | 6% | 7%[46.1 µM] | -2 | 16%
Cc1ccc(NC(=O)COc2ccccc2)cc1S(=O)(=O)N1CCCCCC1 | · | ? | 28µM* | ? | · | ?
Cc1ccccc1CSc1nnc(-c2ccccn2)n1C | 26* | ? | 23% | ? | 90* | -4%
O=C(C[n+]1cccc(CO)c1)Nc1nc2ccccc2s1 | 34* | · | 0% | · | 41 | 9%
CCOC(=O)c1ccc(Nc2cc(C)nc(-c3ccccc3)n2)cc1 | 0 | · | -22% | · | 27 | ?
CC(C)=C1SC(N2CCN(Cc3ccccc3)CC2)=NC1=O | 23* | ? | 5% | ? | 73 | 10%
Cc1cc(C)c(C(=O)N2CCCC(N3CCN(c4cccc(C(F)(F)F)c4)CC3)C2)o1 (stereo not drawn) | 7 | · | ? | · | -11 | 11µM*
COc1ccccc1NC(=O)COC(=O)c1ccc([N+](=O)[O-])s1 | 14 | ? | -10% | ? | -6 | -12%
C=C1CCC(OC(C)=O)/C(C)=C/CC2[C@H]1CC2(C)C (stereo partly drawn) | · | · | -13% | · | · | ·
O=C(Nc1cccnc1)c1ccc(F)cc1 | -3 | 14% | 21% | 0% | -8 | 6%
COc1cc(SC)ccc1C(=O)Nc1ccccc1 | 37* | ? | 20% | -24% | 94* | ?
COc1ccc(C(=O)NNC(=O)c2ccccn2)cc1 | -11 | ? | 1.8µM* | ? | -23 | 0%
COCCC(=O)N1CCCC(C(=O)c2ccc(Oc3ccccc3)cc2)C1 (stereo not drawn) | 14 | ? | -17% | ? | -17 | -14%
CCOC(=O)c1cnc(-n2nc(C)cc2C)nc1NCCO | -2 | -3% | -10% | -4% | -4 | -2%
N/C(=N\OC(=O)CCC1CCCC1)c1ccncc1 | 20* | 16%[46.1 µM] | 0% | 11% | 80 | 11%
CCOc1ccc(-c2nnc(-c3cccs3)o2)cc1OCC | 24* | 6% | 0% | -10% | 58* | ?
CCOc1ccc(NC(=O)Nc2cccc(C(=O)O)c2)cc1 | -1 | ? | 1.6µM* | ? | -11 | -22%
Cc1ccc(NC(=O)COC(=O)C2CCC2)cc1S(=O)(=O)N1CCCCC1 | · | 1% | -12% | -8% | · | 7%
Cc1ccc(CNc2ccc(N3C(=O)CC(C)C3=O)cc2[N+](=O)[O-])cc1 (stereo not drawn) | 1 | 1% | -16% | -1% | 0 | -4%
Cc1ccc(NC(=O)c2c(C)nn(-c3ccccc3)c2Cl)cc1 | 35* | 22% | 40% | -15% | 66* | -23%
CCOC(=O)C1CCN(c2cc3c(cc2NC(=O)c2ccc(F)cc2)n(C)c(=O)n3C)CC1 | -4 | -7%[46.1 µM] | -23% | 4%[46.1 µM] | -1 | ?
CCCCCn1c(=O)[nH]c2cc(C(=O)N3CCN(c4ccc(F)cc4)CC3)ccc2c1=O | · | -16%[46.1 µM] | ? | -1%[46.1 µM] | · | ?
SMILES | CHX counter | Marburg entry inh | FMDV antiviral | Lassa entry inh | Shiga inhibitor | HCV inhibitor
CCc1ccc(OCc2cccc(C(=O)N/N=C\c3cnn(C)c3C)c2)cc1 | 15 | ? | -14% | ? | 53* | -6%
N#Cc1cccc(Nc2ncnc3c2cnn3-c2cccc(Cl)c2)c1 | · | · | -11% | -3%[46.1 µM] | · | ·
COc1ccc(C2CC(c3ccc(C)o3)=NN2C(C)=O)cc1 (stereo not drawn) | 21* | ? | 33% | 5% | 97* | -9%
ClC(Cl)(Cl)c1nc2ccccc2n2nncc12 | -3 | 4.5µM* | ? | ? | -6 | 13µM*
CCOC(=O)c1sc(NC(=O)c2cc3c(s2)CCC(C)C3)nc1C (stereo not drawn) | 15 | -16% | ? | 1% | 52 | ?
CCN(c1ccccc1)S(=O)(=O)c1ccc(Cl)c(NC(=O)COC(=O)C2CC2C)c1 (stereo not drawn) | -3 | 14%[46.1 µM] | -4% | -15% | -7 | -27%
Cc1ccc(-c2nn(C)c(=O)c3ccccc23)cc1CN1CCOCC1 | -3 | -21%[46.1 µM] | ? | 1% | -5 | -14%
COc1ccc(CNc2nc3c(c(=O)n(Cc4ccc(Cl)cc4)c(=O)n3C)n2C)cc1 | 2 | ? | 13µM* | ? | -11 | ?
O=C(Nc1ccc2c(c1)OCO2)N1CCCc2ccccc21 | 35* | 1%[46.1 µM] | -11% | -15%[46.1 µM] | 85* | 12%
CCCc1cc(C(=O)Nc2cccnc2)no1 | 72* | · | 47% | · | 89* | 3%
Cc1cc(NC(=O)c2ccccc2F)ccc1-c1nc2ccccc2s1 | · | · | 24% | 0%[46.1 µM] | · | ·
COc1ccc(S(=O)(=O)NNC(=O)c2csc(-n3nc(C)cc3C(F)(F)F)n2)cc1OC | -3 | -16% | 16% | -5% | 38 | -8%
Cc1ccc(CN=c2c([N+](=O)[O-])nn(-c3ccc(Cl)cc3)n2O)cc1 | 44* | · | 0% | · | 33 | ?
O=C(COc1ccc(F)cc1)Nc1ccc2nc(SCC(=O)N3CCOCC3)sc2c1 | · | ? | ? | -10%[46.1 µM] | · | ·
Cc1nn2c(-c3ccccc3)ccnc2c1-c1ccccc1 | 49* | ? | -31% | ? | 94* | ?
Cc1cccc(C(=O)Nc2cccc(C(=O)NC3CCCC3)c2)c1 | 16 | · | -21% | · | 27 | ?
O=C(c1ccc(N2CCN(C(=O)c3ccc(F)cc3F)CC2)cc1)c1cccc(F)c1 | 8 | · | ? | · | 7 | 11µM*
CCC(C(=O)Nc1cc(Cl)c(OC)cc1OC)c1ccccc1 (stereo not drawn) | -8 | ? | -22% | ? | 13 | ?
Cc1nc(C)c(-c2ccc(SCc3cccc(F)c3)nn2)s1 | 21* | · | 15% | · | 25 | ?
CN(C)Cc1nc2ccccc2c(=O)n1Cc1nc(-c2cccc([N+](=O)[O-])c2)cs1 | 6 | 10%[46.1 µM] | -25% | ? | -10 | 11µM*
Cc1cc(C(=O)N/N=C/C=C/c2ccc(Br)cc2)n[nH]1 | -2 | · | -14% | · | -8 | 11%
O=C(COC(=O)c1ccc(O)cc1)c1ccc2c(c1)OCCO2 | · | 28% | 0% | -17% | · | 5%
CCCCCc1nnc(NC(=O)c2ccc3nc[nH]c3c2)s1 | · | · | -7% | · | · | 7%
